Source: PubChem
Ecoli rRNA inh – inhibits bacterial ribosomal RNA function over humanized ribosomes; E. coli WT GFP vs humanized-ribosome RFP mutants, fluorescence, 24 h; active compounds read low; DMSO median 0, no signal -100; GFP signal change (wild-type ribosome), % (concentration not given with the values); 350,000 compounds, 1.6% hits;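 active = significant combined selectivity score with lowered wild-type GFP, culture density cut under 30%, mutant RFP and density less affected; inactive = any of these conditions unmet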
ADAM17 inh – inhibitors of human ADAM17. recombinant ADAM17, EDANS/DABCYL FRET peptide cleavage. P78536. inhibition, % at 6.95 µM. 370,000 compounds, 0.83% hits. AID 720648;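 active = inhibition above the mean of compounds lying between control limits plus 3 SD, set per campaign, cut at about 8.5% in these data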
KLK7 zymogen act – proKLK7 (human) activation, primary screen; P49862; purified proKLK7, EDANS-DABCYL substrate fluorescence; 100% is mature enzyme control, 0% vehicle; activation, % at 7 µM; 370,000 compounds, 0.9% hits; AID 652039;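 active = activation above the mean of all tested compounds plus 3 SD, computed per campaign excluding outliers beyond control limits, cut at about 13% in these data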
Target sequence (P49862 whole entry, looked up): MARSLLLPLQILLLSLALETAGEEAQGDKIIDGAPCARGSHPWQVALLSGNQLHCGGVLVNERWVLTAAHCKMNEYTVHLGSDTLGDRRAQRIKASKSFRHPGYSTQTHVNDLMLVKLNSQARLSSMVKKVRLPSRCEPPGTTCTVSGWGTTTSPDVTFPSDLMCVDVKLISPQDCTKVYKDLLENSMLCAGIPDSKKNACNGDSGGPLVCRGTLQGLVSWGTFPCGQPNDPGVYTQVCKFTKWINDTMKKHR
ADAM10 inh – inhibits human ADAM10. recombinant ADAM10, EDANS/DABCYL FRET peptide cleavage, 3 h. inhibition, % at 7 µM. AID 720582. 370,000 compounds, 0.62% hits;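 active = inhibition above a per-campaign cutoff equal to the mean of compounds falling between control-based bounds plus 3 SD, cut at about 20% in these data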
FGF22 binding – binders of recombinant human FGF22 by thermal shift; SYPRO orange fluorescence; percent of sucrose octasulfate shift, DMSO zero; activity (Tm shift, normalised), % at 9.99 µM; 340,000 compounds, 1.5% hits; AID 651658;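 active = mean Tm shift, scaled 0 neutral to 100 positive control, at about 1.3% or above, every replicate too, limit read from the data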
Target sequence (Q9HCT0 whole entry, looked up): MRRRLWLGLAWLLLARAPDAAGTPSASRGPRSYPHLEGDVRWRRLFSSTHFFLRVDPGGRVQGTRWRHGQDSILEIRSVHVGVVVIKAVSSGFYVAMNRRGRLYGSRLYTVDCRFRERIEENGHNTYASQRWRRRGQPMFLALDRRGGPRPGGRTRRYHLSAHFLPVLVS
ADAM10 confirm – human ADAM10 inhibition, confirmation; ADAM10 QFRET peptide cleavage, EDANS fluorescence; inhibition, % at 6.95 µM; 2,100 compounds, 1% hits; shares compounds with ADAM10 inh;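 active = inhibition above about 20% chosen separately for each screening run, limit read from the data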
ADAM17 counter – counter-screen for ADAM10 exosite inhibitors: inhibitors of human ADAM17; inhibition, % at 6.95 µM; AID 743214; ADAM17 QFRET peptide cleavage, EDANS fluorescence; 2,100 compounds, 0.5% hits; shares compounds with ADAM10 inh;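 active = mean triplicate inhibition above the solvent-only control wells' mean plus 3 SD, cut at about 12% in these data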
ADAM10 ctr – inhibits human ADAM10 in ADAM17 exosite counter-screen; shares compounds with ADAM17 inh; recombinant ADAM10, EDANS/DABCYL FRET peptide cleavage, 3 h; inhibition, % at 6.95 µM; 2,900 compounds, 47% hits;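 active = mean inhibition over the triplicate runs exceeds the activity threshold set in the earlier primary screen, cut at about 20% in these data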
ADAM17 confirm – human ADAM17 inhibition, confirmation; AID 743257; shares compounds with ADAM17 inh; inhibition, % at 6.95 µM; recombinant ADAM17, EDANS/DABCYL QFRET peptide cleavage; 2,900 compounds, 65% hits;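 active = mean inhibition across replicates above the hit cutoff set in the primary screen, cut at about 8.5% in these data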
Hits are given with their value. An excerpt weighted towards active compounds, which were near 3.8% of everything screened.

`CCN(CC)S(=O)(=O)c1cccc(NC(=O)Nc2cccc(C(F)(F)F)c2)c1` gave ADAM17 inh 11.1, KLK7 zymogen act inactive, ADAM10 inh 30.2, ADAM10 confirm inactive, ADAM17 counter inactive, ADAM10 ctr 55.3 and ADAM17 confirm 29.1.
Screening Cc1cccc(NC(=O)c2nc[nH]c2C(=O)N(C)Cc2ccccc2)c1 returned Ecoli rRNA inh inactive, ADAM17 inh 9.4, KLK7 zymogen act inactive, ADAM10 inh 21.4, FGF22 binding inactive, ADAM10 confirm inactive, ADAM17 counter inactive, ADAM10 ctr inactive and ADAM17 confirm inactive.
For COC(=O)CN1C(c2cccc(Cl)c2)=Nc2ccc(Cl)cc2C1c1ccccc1 (centres undefined) the results were ADAM17 inh 16.2, KLK7 zymogen act inactive, ADAM10 inh 21.2, FGF22 binding inactive, ADAM10 confirm inactive, ADAM17 counter inactive, ADAM10 ctr inactive and ADAM17 confirm 8.8.
`Cn1nc(C(C)(C)C)cc1C(=O)N1CCCCC1c1cc(C(=O)Nc2cccc3c2CCCC3)no1` (centres undefined) gave Ecoli rRNA inh inactive, ADAM17 inh 12, KLK7 zymogen act inactive, ADAM10 inh 21, FGF22 binding inactive, ADAM10 confirm inactive, ADAM17 counter inactive, ADAM10 ctr inactive and ADAM17 confirm 9.2.
COc1cc(O)c(CC=C(C)C)c(O)c1C(=O)CCc1ccc(O)cc1 was read as ADAM17 inh 12, KLK7 zymogen act inactive, ADAM10 inh 24, FGF22 binding inactive, ADAM10 confirm inactive, ADAM17 counter inactive, ADAM10 ctr 52 and ADAM17 confirm 26.
CNC[C@H]1Oc2c(NS(=O)(=O)c3ccc(OC)cc3)cccc2C(=O)N([C@H](C)CO)C[C@@H]1C was read as Ecoli rRNA inh inactive, ADAM17 inh inactive, KLK7 zymogen act inactive, ADAM10 inh inactive and FGF22 binding inactive.
Cc1ccc(C(=O)Nc2ccccc2C(=O)NCc2ccco2)cc1S(=O)(=O)N1CCCCC1 was read as ADAM17 inh 9.6, KLK7 zymogen act inactive, ADAM10 inh 25, ADAM10 confirm inactive, ADAM17 counter inactive, ADAM10 ctr 35 and ADAM17 confirm 20.
COc1cccc2sc(N(CCCN(C)C)C(=O)c3ccc(S(=O)(=O)N4CCc5ccccc5C4)cc3)nc12 was read as Ecoli rRNA inh inactive, ADAM17 inh inactive, KLK7 zymogen act inactive, ADAM10 inh inactive and FGF22 binding inactive.
COc1ccc(C(=O)Nc2ccc(OCC(F)(F)C(F)F)c(C(F)(F)F)c2)cc1OC was read as ADAM17 inh 9.0, KLK7 zymogen act inactive, ADAM10 inh 26, ADAM10 confirm inactive, ADAM17 counter inactive, ADAM10 ctr 52 and ADAM17 confirm 20.
For CN(Cc1ccccc1)C(=O)Cn1nnc(-c2ccccc2)c1COc1ccc2ccccc2c1 the results were Ecoli rRNA inh inactive, ADAM17 inh 20.3, KLK7 zymogen act inactive, ADAM10 inh 34.2, FGF22 binding inactive, ADAM10 confirm inactive, ADAM17 counter inactive, ADAM10 ctr 25.0 and ADAM17 confirm 15.6.
For O=C(CNC(=O)c1[nH]cnc1C(=O)NC(c1ccccc1)c1ccccc1)OCc1ccccc1 the results were Ecoli rRNA inh inactive, ADAM17 inh 11, KLK7 zymogen act inactive, ADAM10 inh 21, FGF22 binding inactive, ADAM10 confirm inactive, ADAM17 counter inactive, ADAM10 ctr 29 and ADAM17 confirm 13.
For COc1ccc(/C=N/NC(=O)c2cc(-c3cccnc3)nc3ccccc23)c(OC)c1 the results were Ecoli rRNA inh inactive, ADAM17 inh inactive, KLK7 zymogen act inactive, ADAM10 inh inactive and FGF22 binding inactive.
CCOC(=O)c1cc(-c2ccccc2)nn1CC1CC(c2ccc(OC)cc2)=NO1 (centres undefined) was read as Ecoli rRNA inh inactive, ADAM17 inh inactive, KLK7 zymogen act inactive, ADAM10 inh inactive and FGF22 binding inactive.
`O=C1CC(N(CCc2ccccc2)C(=S)Nc2ccccc2)C(=O)N1c1ccc(Br)cc1` (centres undefined) gave Ecoli rRNA inh inactive, ADAM17 inh 17, KLK7 zymogen act inactive, ADAM10 inh 35, FGF22 binding inactive, ADAM10 confirm inactive, ADAM17 counter inactive, ADAM10 ctr 46 and ADAM17 confirm 22.
Screening Cc1ccc(NC(=O)CSc2nn(-c3ccccc3)c(=S)s2)cc1S(=O)(=O)N(C)C returned ADAM17 inh 9.0, KLK7 zymogen act inactive, ADAM10 inh 22, ADAM10 confirm inactive, ADAM17 counter inactive, ADAM10 ctr 33 and ADAM17 confirm 19.
For Cc1noc(C)c1NC(=O)N(C)C[C@@H]1OCCCC[C@H](C)Oc2ccc(NC(=O)Nc3ccc(C(F)(F)F)cc3)cc2C(=O)N([C@@H](C)CO)C[C@@H]1C the results were Ecoli rRNA inh inactive and FGF22 binding inactive.
CCN(CC)S(=O)(=O)c1ccc(N2CCOCC2)c(NS(=O)(=O)c2cc(C(C)(C)C)ccc2C)c1 was read as ADAM17 inh 17, KLK7 zymogen act inactive, ADAM10 inh 36, FGF22 binding inactive, ADAM10 confirm inactive, ADAM17 counter inactive, ADAM10 ctr 31 and ADAM17 confirm 15.
Screening COc1ccc(CNC(=O)Nc2ccc3c(c2)c(=O)n(C)n3Cc2cc(C)cc(C)c2)cc1 returned Ecoli rRNA inh inactive, ADAM17 inh inactive, KLK7 zymogen act inactive, ADAM10 inh inactive and FGF22 binding inactive.
Screening CCC(=O)N1CC2(C1)CN(Cc1ccc(OC)cc1)[C@@H](CO)c1[nH]c3cc(OC)ccc3c12 returned Ecoli rRNA inh inactive.
`O=C1C2C=C(I)[C@H](C[C@@H]2OCCCCCCO)[C@@]12CO2` gave FGF22 binding inactive.
For COc1ccc2c3c([nH]c2c1)[C@H](CO)N(C)CC31CCN(C(=O)NC(C)C)CC1 the results were Ecoli rRNA inh inactive.
CCN(c1ccccc1)S(=O)(=O)c1cc(C(=O)Nc2ccc(Br)cc2)ccc1F was read as ADAM17 inh 12, KLK7 zymogen act inactive, ADAM10 inh 24, ADAM10 confirm inactive, ADAM17 counter inactive, ADAM10 ctr 26 and ADAM17 confirm 13.
